The target in assay [1] is Hepatocyte nuclear factor 3-beta (Homo sapiens) (UniProt Q9Y261). The assay is described as follows: ATG_FoxA2_CIS: Attagene CIS-FACTORIAL HepG2 Assay for human Forkhead box A2 (FOXA2) (AID 2282942). As to conditions: HepG2 cis-reporter transcription factor activity, 24 h; actives raise or lower the signal. In outline: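 Endogenous transcription factor activity was read in HepG2 cells carrying transiently transfected cis-promoter reporter units. After 24 h dosing, reporter mRNA was quantified by RT-PCR and capillary electrophoresis, and values fitted bidirectionally versus DMSO.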
Hepatocyte nuclear factor 3-beta (Homo sapiens), sequence (Q9Y261 whole entry, looked up): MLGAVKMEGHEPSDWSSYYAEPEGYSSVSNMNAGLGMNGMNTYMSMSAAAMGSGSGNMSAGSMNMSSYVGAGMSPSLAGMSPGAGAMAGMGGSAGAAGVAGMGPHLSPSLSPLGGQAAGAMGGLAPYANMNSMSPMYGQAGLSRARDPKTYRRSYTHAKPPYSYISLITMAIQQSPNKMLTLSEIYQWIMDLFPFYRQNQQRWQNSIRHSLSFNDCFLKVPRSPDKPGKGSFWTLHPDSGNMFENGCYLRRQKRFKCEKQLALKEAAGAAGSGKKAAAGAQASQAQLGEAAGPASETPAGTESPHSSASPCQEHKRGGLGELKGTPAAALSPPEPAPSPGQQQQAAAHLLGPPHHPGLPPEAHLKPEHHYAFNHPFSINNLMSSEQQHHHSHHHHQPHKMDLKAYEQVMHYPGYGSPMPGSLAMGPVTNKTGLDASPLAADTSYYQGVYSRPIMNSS

Assay [2] concerns the target Heat shock factor protein 1 (Homo sapiens) (UniProt Q00613). The experiment in a line: ATG_HSE_CIS: Attagene CIS-FACTORIAL HepG2 Assay for human Heat Shock Transcription Factor 1 (HSE) (AID 2282953). As to conditions: HepG2 HSE cis-reporter, Attagene RNA transcription; actives raise or lower the signal. The procedure, abridged:
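HepG2 cells transfected with cis-promoter reporter units sensing endogenous transcription factor activity; reporter mRNA quantified 24 h post-dose by RT-PCR and capillary electrophoresis of 6-FAM-labelled products. Bidirectional fitting against DMSO.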

Assay [3] can be described thus: ATG_RORE_CIS: Attagene CIS-FACTORIAL HepG2 Assay for human RAR-related Orphan Receptor Element (RORE) (AID 2282959). As to conditions: HepG2 Attagene cis-factorial RORE reporter, mRNA; actives raise or lower the signal. The procedure, abridged:
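Cells were HepG2 carrying transfected cis-regulated reporter constructs, dosed for 24 hours. Total RNA was reverse-transcribed and reporter cDNA amplified, fluorescently labeled and sized by capillary electrophoresis. Activity was fitted bidirectionally relative to DMSO.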

Assay [4] in a line: ATG_Sox_CIS: Attagene CIS-FACTORIAL HepG2 Assay for human SRY-box transcription factor (SOX) (AID 2282960). As to conditions: HepG2 Attagene cis-factorial SOX reporter, mRNA; actives raise or lower the signal. In outline:
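Transient MRTU transfection of HepG2; 24 h compound incubation; TriZol RNA, oligo(dT) RT, PCR, 6-FAM primer extension, HpaI cut, CE. Bidirectional fit, DMSO = baseline.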

For assay [5], the target named is Transcription factor Sp1 (Homo sapiens) (UniProt P08047). The assay is described as follows: ATG_Sp1_CIS: Attagene CIS-FACTORIAL HepG2 Assay for human Specificity Protein 1 (Sp1) (AID 2282961). As to conditions: HepG2 Sp1 cis-reporter transcription, actives raise or lower the signal. The procedure, abridged:
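Endogenous Sp1 activity was gauged in human liver HepG2 cells bearing transfected reporter units under a cis-regulating promoter. After 24 h dosing, reporter mRNA was quantified by RT-PCR with capillary electrophoresis, and activity fitted bidirectionally versus DMSO.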

The nature of assay [6]: ATG_SREBP_CIS: Attagene CIS-FACTORIAL HepG2 Assay for human Sterol Regulatory Element Binding (SREBP) (AID 2282962). As to conditions: HepG2 Attagene cis-factorial SREBP reporter, mRNA; actives raise or lower the signal. The procedure, abridged:
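In this cis-format assay, HepG2 liver cells express reporters controlled by promoter elements responsive to native transcription factors. Exposure lasts 24 h; reporter mRNA fluorescence from capillary electrophoresis gives the signal, fitted bidirectionally against DMSO.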

Assay [7] has as its target Signal transducer and activator of transcription 3 (Homo sapiens) (UniProt P40763). The experiment in a line: ATG_STAT3_CIS: Attagene CIS-FACTORIAL HepG2 Assay for human Signal Transducer and Activator of Transcription 3 (STAT3) (AID 2282963). As to conditions: HepG2, Attagene cis-factorial STAT3 reporter transcription; actives raise or lower the signal. The procedure, abridged: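 Readout: fluorescent reporter mRNA fragments resolved by capillary electrophoresis. Setup: HepG2 transfected with MRTUs reporting endogenous transcription-factor activity, dosed 24 h. Gain or loss of signal fitted bidirectionally against DMSO control.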

Assay [8] is described as follows: ATG_TA_CIS: Attagene CIS-FACTORIAL HepG2 Assay for human TA Basal Promoter (AID 2282964). As to conditions: HepG2 Attagene CIS-factorial TA basal promoter reporter; actives raise or lower the signal. In outline: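 HepG2 cells transiently transfected with multiple reporter units under cis promoter elements, reporting endogenous transcription factor activity; this endpoint tracks the TA basal promoter as background control. Reporter mRNA after 24 h dosing measured by RT-PCR/capillary electrophoresis; bidirectional fits versus DMSO.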

Assay [9] is described as follows: ATG_TCF_b_cat_CIS: Attagene CIS-FACTORIAL HepG2 Assay for human T-Cell-Factor with beta-catenin (TCF/b-cat) (AID 2282965). As to conditions: HepG2 TCF/beta-catenin cis-reporter transcription, actives raise or lower the signal. In outline:
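HepG2 cells transiently transfected with cis-promoter-driven multiplexed reporter units; reporter mRNA measured 24 h after dosing by RT-PCR, FAM labelling, HpaI digestion and capillary electrophoresis. Bidirectional fitting relative to DMSO baseline.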

Assay [10] is described as follows: ATG_TAL_CIS: Attagene CIS-FACTORIAL HepG2 Assay for human TAL Basal Promoter (AID 2282966).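 Note: background control endpoint measuring basal TAL promoter reporter mRNA not a specific factor.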 As to conditions: HepG2 Attagene cis-factorial TAL promoter reporter; actives raise or lower the signal. In outline: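 Human hepatoma HepG2 cells, transfected with promoter-regulated reporter units, were treated 24 h. Reporter transcript levels, measured through RT-PCR and capillary electrophoresis, were fitted for gain or loss relative to DMSO.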

Assay [11] in a line: ATG_VDRE_CIS: Attagene CIS-FACTORIAL HepG2 Assay for human Vitamin D Receptor Element (VDRE) (AID 2282968). As to conditions: HepG2 VDRE cis-reporter transcription, actives raise or lower the signal. In outline: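 Transient MRTU transfection of HepG2, 24 h compound exposure. Readout: reporter transcripts via RT-PCR and capillary electrophoresis, fluorescence. Bidirectional fit vs DMSO.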

In assay [12] the target is Transcriptional activator Myb (Homo sapiens) (UniProt P10242). The experiment in a line: ATG_Myb_CIS: Attagene CIS-FACTORIAL HepG2 Assay for human Myeloblastosis (Myb) Proto-Oncogene Transcription Factor (AID 2282986). As to conditions: HepG2 Attagene CIS-FACTORIAL Myb reporter transcription; actives raise or lower the signal. In outline:
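Steps: transfect HepG2 with cis-regulated reporter units; dose with chemical for 24 h; isolate RNA, reverse-transcribe, PCR-amplify and FAM-label reporter sequences; digest with HpaI; resolve by capillary electrophoresis. Activity fitted in both directions relative to DMSO.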

Assay [13] concerns the target Nuclear respiratory factor 1 (Homo sapiens) (UniProt Q16656). The assay is described as follows: ATG_NRF1_CIS: Attagene CIS-FACTORIAL HepG2 Assay for human Nuclear Respiratory Factor 1 (NRF1) Orphan Gene (AID 2282987). As to conditions: HepG2 NRF1 cis-element reporter, Attagene multiplex; actives raise or lower the signal. In outline: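 Fluorescence intensity of labelled reporter cDNA fragments, resolved by capillary electrophoresis, served as readout for NRF1 cis-element activity. Transiently transfected HepG2 cells were dosed for 24 hours; activity in either direction was fitted against DMSO negative control.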

Assay [14] can be described thus: ATG_NFI_CIS: Attagene CIS-FACTORIAL HepG2 Assay for human Nuclear Factor I (NFI) (AID 2282989). As to conditions: HepG2 cis-regulatory reporter, NFI response element transcription; actives raise or lower the signal. The procedure, abridged:
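Endogenous TF activity in HepG2 cells transiently transfected with cis-element-driven multiplexed reporter units, read 24 h after dosing. Reporter mRNA quantified by RT-PCR, 6-FAM labelling, HpaI digestion and capillary electrophoresis; bidirectional fit versus DMSO.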

The target in assay [15] is Myc proto-oncogene protein (Homo sapiens) (UniProt P01106). The experiment in a line: ATG_Myc_CIS: Attagene CIS-FACTORIAL HepG2 Assay for human Myelocytomatosis (Myc) Proto-Oncogene Transcription Factor (AID 2282990). As to conditions: HepG2, Attagene cis-reporter transcription factor activity; actives raise or lower the signal. The procedure, abridged:
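Transiently transfected HepG2 cells bearing cis-promoter reporter units for endogenous transcription factors; 24 h exposure. Reporter mRNA measured by RT-PCR, 6-FAM primer extension, HpaI cut and capillary electrophoresis; bidirectional fit relative to DMSO.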

Assay [16] is described as follows: ATG_NRF2_ARE_CIS: Attagene CIS-FACTORIAL HepG2 Assay for human Nuclear Factor Erythroid 2 Related Factor 2 (NFR2) response to Antioxidant Response Elements (ARE) (AID 2282992). As to conditions: HepG2 Attagene ARE/NRF2 reporter, transcription factor activity; actives raise or lower the signal. In outline:
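Using transiently transfected HepG2 cells exposed for 24 h, reporter mRNA levels were determined by RT-PCR with fluorescent primer extension and capillary electrophoresis, analysed for gain or loss of signal against DMSO.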

A short description of assay [17]: ATG_Oct_MLP_CIS: Attagene CIS-FACTORIAL HepG2 Assay for human Octamer-Binding Transcription Factor (Oct) (AID 2282993). As to conditions: HepG2 Attagene cis-factorial Oct reporter, mRNA; actives raise or lower the signal. In outline:
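HepG2 cells transiently transfected with cis-element-driven reporter transcription units (endogenous TF activity); 24 h compound exposure. Reporter mRNA quantified by RT-PCR, 6-FAM labelling, HpaI digestion and capillary electrophoresis; bidirectional fit versus DMSO baseline.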

Assay [18] addresses Cellular tumor antigen p53 (Homo sapiens) (UniProt P04637). The experiment in a line: ATG_p53_CIS: Attagene CIS-FACTORIAL HepG2 Assay for human p53 Transcription Factor (AID 2282994). As to conditions: HepG2 p53 cis-element reporter, Attagene mRNA; actives raise or lower the signal. The procedure, abridged:
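In HepG2 cells, reporter transcription units under cis-regulatory promoters were transiently introduced. Following 24 h treatment, RNA was processed to labelled, digested cDNA fragments read by capillary electrophoresis; fitting was bidirectional versus DMSO.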

Assay [19] can be described thus: ATG_XTT_Cytotoxicity: Cytotoxicity Assessment in the Attagene TRANS-FACTORIAL HepG2 Assay (AID 2283584; active = hit-call score of the fitted dose curve at least 0.9, where 1 is the maximum). The procedure, abridged: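 24 h chemical exposure of reporter-transfected HepG2; XTT signal loss vs DMSO indicates cytotoxicity.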
The target of assay [20] is Nuclear receptor subfamily 1 group I member 2 (Homo sapiens) (UniProt O75469). The experiment in a line: ATG_PXR_TRANS: Attagene TRANS-FACTORIAL HepG2 Assay for human Pregnane X Receptor (PXR) (AID 2283008; active = hit-call score of the fitted dose curve at least 0.9, where 1 is the maximum). The procedure, abridged:
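Multiplexed TRANS reporter panel in HepG2; this component tracks PXR-Gal4-driven reporter mRNA after 24 h dosing, measured by RT-PCR with capillary electrophoresis fluorescence, fitted against DMSO.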

The structures appear in SMILES notation. Results filed as inconclusive are left out. Activity calls are given as the source filed them. Rule for the calls, unless noted: active = hit-call score of the fitted dose curve at least 0.9, where 1 is the maximum; inactive = score below 0.9.

Myc proto-oncogene protein (Homo sapiens), sequence (P01106 whole entry, looked up): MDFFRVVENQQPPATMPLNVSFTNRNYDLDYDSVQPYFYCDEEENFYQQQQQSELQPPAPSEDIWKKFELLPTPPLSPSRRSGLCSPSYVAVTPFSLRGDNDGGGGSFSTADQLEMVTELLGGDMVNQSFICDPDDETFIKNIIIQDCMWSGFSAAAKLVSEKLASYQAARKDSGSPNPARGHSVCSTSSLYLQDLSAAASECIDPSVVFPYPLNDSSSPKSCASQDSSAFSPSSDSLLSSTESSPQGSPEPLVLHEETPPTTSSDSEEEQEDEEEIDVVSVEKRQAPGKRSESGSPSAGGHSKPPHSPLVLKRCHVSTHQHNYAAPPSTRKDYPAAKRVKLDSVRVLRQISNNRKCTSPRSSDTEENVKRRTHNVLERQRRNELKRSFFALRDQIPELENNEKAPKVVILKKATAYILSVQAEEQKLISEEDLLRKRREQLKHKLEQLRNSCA
Transcription factor Sp1 (Homo sapiens), sequence (P08047 whole entry, looked up): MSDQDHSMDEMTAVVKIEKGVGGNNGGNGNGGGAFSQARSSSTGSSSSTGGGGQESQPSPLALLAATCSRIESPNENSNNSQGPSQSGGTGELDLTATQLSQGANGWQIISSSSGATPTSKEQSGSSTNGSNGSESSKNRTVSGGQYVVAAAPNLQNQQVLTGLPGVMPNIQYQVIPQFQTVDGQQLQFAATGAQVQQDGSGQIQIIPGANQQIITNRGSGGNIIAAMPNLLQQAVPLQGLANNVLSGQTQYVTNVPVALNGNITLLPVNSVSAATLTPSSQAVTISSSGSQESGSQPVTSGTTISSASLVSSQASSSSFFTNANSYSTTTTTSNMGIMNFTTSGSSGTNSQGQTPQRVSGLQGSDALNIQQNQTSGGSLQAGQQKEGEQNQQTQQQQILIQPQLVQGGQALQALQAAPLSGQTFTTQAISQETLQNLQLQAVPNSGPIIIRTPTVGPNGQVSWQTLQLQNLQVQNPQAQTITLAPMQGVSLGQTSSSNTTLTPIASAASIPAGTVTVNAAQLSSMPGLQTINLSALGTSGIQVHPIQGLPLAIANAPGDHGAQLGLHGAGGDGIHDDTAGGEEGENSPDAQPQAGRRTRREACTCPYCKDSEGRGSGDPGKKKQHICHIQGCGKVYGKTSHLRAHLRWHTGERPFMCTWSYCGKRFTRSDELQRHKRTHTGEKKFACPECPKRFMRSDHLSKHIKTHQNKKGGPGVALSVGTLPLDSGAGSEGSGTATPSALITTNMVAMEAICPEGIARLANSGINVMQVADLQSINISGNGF
Nuclear respiratory factor 1 (Homo sapiens), sequence (Q16656 whole entry, looked up, the tested form may be a part): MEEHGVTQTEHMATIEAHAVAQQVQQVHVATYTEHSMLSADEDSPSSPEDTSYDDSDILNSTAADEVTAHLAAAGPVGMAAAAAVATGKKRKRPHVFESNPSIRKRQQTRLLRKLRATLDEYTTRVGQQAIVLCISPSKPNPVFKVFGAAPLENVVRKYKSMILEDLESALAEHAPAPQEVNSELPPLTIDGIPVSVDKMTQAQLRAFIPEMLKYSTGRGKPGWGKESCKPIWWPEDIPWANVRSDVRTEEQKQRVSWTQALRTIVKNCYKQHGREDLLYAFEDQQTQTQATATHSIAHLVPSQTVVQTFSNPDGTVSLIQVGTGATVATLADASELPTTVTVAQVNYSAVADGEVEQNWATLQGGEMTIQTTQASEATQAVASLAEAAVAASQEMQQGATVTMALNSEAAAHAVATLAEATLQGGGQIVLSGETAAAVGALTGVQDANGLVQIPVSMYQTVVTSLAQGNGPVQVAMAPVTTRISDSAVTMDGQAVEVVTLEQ
Heat shock factor protein 1 (Homo sapiens), sequence (Q00613 whole entry, looked up): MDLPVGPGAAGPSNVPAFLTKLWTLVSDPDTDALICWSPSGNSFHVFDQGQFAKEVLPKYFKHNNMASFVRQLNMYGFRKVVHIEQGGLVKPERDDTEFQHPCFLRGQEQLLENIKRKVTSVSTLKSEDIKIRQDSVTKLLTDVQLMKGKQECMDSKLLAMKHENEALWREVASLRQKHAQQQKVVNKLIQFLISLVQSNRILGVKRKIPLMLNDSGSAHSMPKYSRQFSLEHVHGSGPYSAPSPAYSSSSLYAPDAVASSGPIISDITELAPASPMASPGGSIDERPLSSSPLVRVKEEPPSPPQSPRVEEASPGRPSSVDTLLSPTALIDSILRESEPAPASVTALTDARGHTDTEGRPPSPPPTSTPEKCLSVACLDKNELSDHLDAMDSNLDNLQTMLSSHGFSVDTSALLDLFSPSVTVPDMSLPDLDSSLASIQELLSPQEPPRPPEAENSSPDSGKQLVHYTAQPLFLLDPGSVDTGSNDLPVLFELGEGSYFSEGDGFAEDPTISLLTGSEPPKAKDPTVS
Signal transducer and activator of transcription 3 (Homo sapiens), sequence (P40763 whole entry, looked up, the tested form may be a part): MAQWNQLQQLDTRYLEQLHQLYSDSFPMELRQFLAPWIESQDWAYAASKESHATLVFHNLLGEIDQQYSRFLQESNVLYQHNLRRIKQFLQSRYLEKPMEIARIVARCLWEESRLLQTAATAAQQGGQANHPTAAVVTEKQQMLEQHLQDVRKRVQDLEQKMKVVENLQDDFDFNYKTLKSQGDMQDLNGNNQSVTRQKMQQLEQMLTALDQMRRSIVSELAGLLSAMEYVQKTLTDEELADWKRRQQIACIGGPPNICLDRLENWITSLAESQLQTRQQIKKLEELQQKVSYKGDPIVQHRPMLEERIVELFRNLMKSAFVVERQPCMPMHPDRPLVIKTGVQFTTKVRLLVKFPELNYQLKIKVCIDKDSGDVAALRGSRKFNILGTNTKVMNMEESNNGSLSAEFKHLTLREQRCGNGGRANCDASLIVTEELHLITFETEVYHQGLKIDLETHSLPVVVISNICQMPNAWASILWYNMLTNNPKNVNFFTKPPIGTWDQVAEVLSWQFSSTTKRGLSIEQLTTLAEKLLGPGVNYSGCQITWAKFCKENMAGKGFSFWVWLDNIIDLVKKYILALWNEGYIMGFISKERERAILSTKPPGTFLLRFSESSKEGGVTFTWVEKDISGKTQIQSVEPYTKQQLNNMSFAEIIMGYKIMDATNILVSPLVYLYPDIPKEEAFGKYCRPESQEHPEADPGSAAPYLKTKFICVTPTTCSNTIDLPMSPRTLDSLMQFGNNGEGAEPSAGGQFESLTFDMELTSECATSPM
Transcriptional activator Myb (Homo sapiens), sequence (P10242 whole entry, looked up): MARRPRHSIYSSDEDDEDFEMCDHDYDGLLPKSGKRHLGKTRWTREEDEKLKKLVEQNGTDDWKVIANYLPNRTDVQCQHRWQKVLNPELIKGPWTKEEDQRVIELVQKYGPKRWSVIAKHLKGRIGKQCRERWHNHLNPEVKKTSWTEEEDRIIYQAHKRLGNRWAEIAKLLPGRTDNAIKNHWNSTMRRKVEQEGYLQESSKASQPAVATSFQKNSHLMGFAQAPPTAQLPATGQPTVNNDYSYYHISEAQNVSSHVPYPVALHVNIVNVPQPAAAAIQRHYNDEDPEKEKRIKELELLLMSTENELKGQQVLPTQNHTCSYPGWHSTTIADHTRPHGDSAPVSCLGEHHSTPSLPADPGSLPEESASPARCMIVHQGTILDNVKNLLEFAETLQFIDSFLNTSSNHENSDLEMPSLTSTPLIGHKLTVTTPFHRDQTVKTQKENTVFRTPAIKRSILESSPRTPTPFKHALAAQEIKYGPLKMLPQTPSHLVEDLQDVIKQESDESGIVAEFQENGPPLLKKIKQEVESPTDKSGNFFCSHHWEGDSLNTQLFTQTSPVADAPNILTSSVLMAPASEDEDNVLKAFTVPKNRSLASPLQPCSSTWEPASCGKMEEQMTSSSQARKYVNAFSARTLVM
Cellular tumor antigen p53 (Homo sapiens), sequence (P04637 whole entry, looked up, the tested form may be a part): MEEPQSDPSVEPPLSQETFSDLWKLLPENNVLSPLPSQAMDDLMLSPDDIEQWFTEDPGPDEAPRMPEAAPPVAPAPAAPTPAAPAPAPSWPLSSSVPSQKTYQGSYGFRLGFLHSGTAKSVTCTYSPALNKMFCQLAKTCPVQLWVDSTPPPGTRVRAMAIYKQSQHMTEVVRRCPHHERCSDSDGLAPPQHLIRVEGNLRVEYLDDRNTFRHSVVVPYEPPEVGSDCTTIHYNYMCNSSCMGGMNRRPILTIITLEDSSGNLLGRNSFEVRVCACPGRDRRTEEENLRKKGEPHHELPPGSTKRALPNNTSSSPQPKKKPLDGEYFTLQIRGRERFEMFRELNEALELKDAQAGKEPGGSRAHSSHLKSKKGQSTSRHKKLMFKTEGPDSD
Nuclear receptor subfamily 1 group I member 2 (Homo sapiens), sequence (O75469 whole entry, looked up, the tested form may be a part): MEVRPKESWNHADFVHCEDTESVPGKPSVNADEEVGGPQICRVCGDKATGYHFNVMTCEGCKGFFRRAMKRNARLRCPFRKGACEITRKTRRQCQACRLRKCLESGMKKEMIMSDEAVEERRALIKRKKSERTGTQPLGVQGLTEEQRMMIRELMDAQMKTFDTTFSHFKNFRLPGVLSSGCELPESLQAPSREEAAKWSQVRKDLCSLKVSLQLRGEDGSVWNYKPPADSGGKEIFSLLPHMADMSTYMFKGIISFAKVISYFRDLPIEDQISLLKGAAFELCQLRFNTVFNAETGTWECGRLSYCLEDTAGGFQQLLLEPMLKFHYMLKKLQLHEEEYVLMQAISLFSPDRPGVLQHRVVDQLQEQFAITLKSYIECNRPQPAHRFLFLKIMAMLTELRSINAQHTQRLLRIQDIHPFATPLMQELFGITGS

Regarding `NC(=O)c1ccc(N)cc1`, the molecule was classed as inactive in assay [1], in [2], in assay [3], in assay [4], in assay [5] and in [6]. For the same molecule, the result in [7], in assay [8], in assay [9], in assay [10], in assay [11] and in assay [12] was inactive. Further, the outcome in [13], in [14], in [15], in assay [16], in assay [17] and in assay [18] was inactive. Also, the molecule was called inactive in [19].
On to `C/C=C(\C)C(=O)OCC/C=C\CC`, for which the result in assay [1], in assay [2], in assay [3], in assay [4], in assay [5] and in assay [6] was inactive. The molecule was called inactive in assay [7], in assay [8], in [9], in assay [10], in [11] and in assay [12]. Besides, the molecule was classed as inactive in assay [13], in assay [14], in assay [15], in assay [16], in [17] and in assay [18]. The molecule was called inactive in assay [20].
The term AC50 denotes the concentration at which the activity in the assay is half-maximal. `CN(C)Cc1cc(C(C)(C)C)c(O)c(C(C)(C)C)c1`: the molecule was classed as inactive in [1], in assay [2], in assay [3], in assay [4], in [5] and in assay [7]. Also, the molecule was called inactive in assay [8], in [9], in [10], in [11], in assay [12] and in [13]. For the same molecule, the molecule was called inactive in assay [14], in assay [15], in [17], in [18], in assay [20] and in assay [19]. Also, the AC50 in [6] is 43.1 µM (active); in assay [16], 37.8 µM (active).

The values above are taken from PubChem BioAssay (EPA / NIEHS).
